An excerpt weighted towards active compounds, which were near 0.62% of everything screened.
Chronic BCR inh: qHTS Assay to Find Inhibitors of Chronic Active B-Cell Receptor Signaling. ABC-DLBCL IkBa-CBG/CBR reporter, luminescence ratio, 4 h. Potency, µM (titrated, usually from 46.1 µM), for inactives: at the highest dose activity change, negative = inhibition, most hits filed as inhibitors. 340,000 tested, 0.05% active. AID 493014, 2011; active means well fitted inhibition curve with a large enough effect in the signal ratio, with a control signal flat, not every such curve was filed as active; inconclusive means small, poorly fitted or top-dose-only effect, or effect the other way, or a change in a side signal; the % refers to the signal ratio;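 further: plate controls were basal doxycycline-induced cells for no effect and cells given 10 µM MG132 for full effect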
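Concentration-response series (up to 46 uM) were applied to TMD8 dual-reporter cells for 4 h at 37C with doxycycline. Green/red ratio, after filter-overlap correction, defined %Activity; red signal alone was normalised to basal cells and zero luminescence.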
S-ASM inh: Inhibitors of Secretory Acid Sphingomyelinase (S-ASM): qHTS; 340,000 tested, 0.006% active; Sphingomyelin phosphodiesterase (Homo sapiens), P17405; placental ASM, HMU-PC fluorogenic substrate, 60 min; Potency, µM (top dose mostly 57.5 µM), for inactives: at the top dose activity change, negative = inhibition, most hits filed as inhibitors; active means well fitted inhibition curve with a large enough effect; inconclusive means small, poorly fitted or top-dose-only effect; inactive means no such curve, though single readings can be large or run the other way
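Fluorescence read-out (Ex 386 nm, Em 447 nm) after stopping the reaction at pH 10. Enzyme: ASM from human placenta; substrate HMU-PC0, 9 uM final; 60 min, 37 °C. Compound preincubation 10 min, ambient temperature.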
gsp ag: qHTS for Agonist of gsp, the Etiologic Mutation Responsible for Fibrous Dysplasia/McCune-Albright Syndrome: qHTS | Potency, µM (series often up to 76.9 µM), inactives show at the highest dose activation (cAMP increase), actives largely listed as activators | gsp mutant cells, cAMP HTRF, 30 min | 340,000 tested, 0.13% active; active means well fitted activation curve with a large enough effect; inconclusive means small, poorly fitted or top-dose-only effect, or another doubt; inactive means no such curve, though single readings can be large or run the other way; cell line not stated here;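 further: phosphodiesterase inhibitor Ro 20-1724 added with compounds to block cAMP breakdown; nearly all actives have a fitted effect of over 60% in size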
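Cells in DMEM/10% FBS with G418 were pretreated with compounds in DMSO plus […] (300 uM stock) for 30 min at 37C. cAMP was measured by HTRF (cAMP-d2 plus anti-cAMP antibody-K) after 30 min at room temperature.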
gsp antag: qHTS for Antagonists of gsp, the Etiologic Mutation Responsible for Fibrous Dysplasia/McCune-Albright Syndrome: qHTS. gsp-mutant cells, cAMP HTRF, 30 min. Potency, µM (doses to about 76.9 µM), inactives show top-dose activity change, negative = inhibition, usual class: inhibitors. 340,000 tested, 0.4% active. AID 624288, 2012; calls by dose curve; cell line not stated here;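 further: intracellular cAMP measured with PDE inhibitor Ro 20-1724 present during compound exposure; on the % scale 0 is the no-effect control and ±100 the full control effect; nearly all actives have a fitted effect of over 65% in size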
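Cells in G418 medium, seeded 16-24 h, 37C; buffer exchange to DPBS + 1 mM CaCl2, 0.5 mM MgCl2, 0.05% BSA; cpds in DMSO + […] (300 uM stock), 30 min 37C; HTRF cAMP detection.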
MBNL1-CUG inh: qHTS Assay for Inhibitors of MBNL1-poly(CUG) RNA binding | TR-FRET MBNL1-His/biotin-(CUG)12 binding, 665/545 ratio | Potency, µM (top dose mostly 57.5 µM), without a hit: at the highest dose activity change, negative = inhibition, usual class: inhibitors | 280,000 tested, 0.036% active; active means well fitted inhibition curve with a large enough effect in the signal ratio, with a control signal flat, not every such curve was filed as active; inconclusive means small, poorly fitted or top-dose-only effect, or effect the other way, or a change in a side signal; inactive means no such curve, though single readings can be large or run the other way; the % refers to the signal ratio; further: on the % scale 0 is the no-effect control and ±100 the full control effect
Target sequence (Q9NR56 whole entry, looked up): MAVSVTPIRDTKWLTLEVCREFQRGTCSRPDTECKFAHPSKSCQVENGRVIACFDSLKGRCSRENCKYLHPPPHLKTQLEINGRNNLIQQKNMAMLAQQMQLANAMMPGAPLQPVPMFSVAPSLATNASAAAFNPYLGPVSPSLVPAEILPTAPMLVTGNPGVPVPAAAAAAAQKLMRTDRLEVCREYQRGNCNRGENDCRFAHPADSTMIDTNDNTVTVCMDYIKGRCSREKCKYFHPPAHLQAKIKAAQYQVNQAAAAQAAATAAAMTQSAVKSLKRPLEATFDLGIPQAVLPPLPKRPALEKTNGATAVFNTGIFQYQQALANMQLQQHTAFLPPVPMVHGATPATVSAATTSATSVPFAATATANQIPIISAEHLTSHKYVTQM
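Compound titration spanned 92 nM–58 uM against the MBNL1-His/biotin-(CUG)12 complex. After 60 min at room temperature with 5 nM streptavidin-XL665 and 0.055 ng/ul terbium anti-His, ratiometric 665/545 nm emission (Ex 340 nm) normalized to controls.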
Numbers without * were called inactive; [ ] = dose if it differs, or a comment. Potency means the concentration at half of the fitted maximal effect.

`CCc1cc(=O)oc2cc(OC(C)=O)cc(OC(C)=O)c12` gave Chronic BCR inh inconclusive, S-ASM inh inactive, gsp ag 10µM*, gsp antag -1% and MBNL1-CUG inh 51%.
`O=C(C1=NNCC1c1ccccc1)C1OC1c1ccccc1` (stereo not given) gave Chronic BCR inh inconclusive, S-ASM inh -1%, gsp ag 30%[15.4 µM], gsp antag 0% and MBNL1-CUG inh 21%.
For COc1cc(/C=N/NC(=O)c2nnn(-c3nonc3N)c2-c2cccs2)ccc1O the results were Chronic BCR inh 0%, S-ASM inh -17%, gsp ag 2%, gsp antag 22µM* and MBNL1-CUG inh inconclusive.
Screening Cc1ccc(NC(=O)CNc2ccc(Cl)c(Cl)c2)cc1S(=O)(=O)N(C)C returned Chronic BCR inh inconclusive, S-ASM inh -22%, gsp ag -33% and gsp antag 40µM*.
CCOc1ccccc1NC(=O)C1CCN(S(C)(=O)=O)CC1 was read as Chronic BCR inh 0%, S-ASM inh 4%, gsp ag -22%, gsp antag 3% and MBNL1-CUG inh 1%.
Cc1ccc2[nH]c(-c3ccccc3)cc(=O)c2c1 was read as Chronic BCR inh 5.6µM*, S-ASM inh 1%, gsp ag inconclusive, gsp antag 15% and MBNL1-CUG inh -4%.
CC(C)[C@H](NC(=O)c1ccco1)C(=O)NCc1ccccc1 was read as Chronic BCR inh 2%, S-ASM inh 3%, gsp ag -51%, gsp antag 13% and MBNL1-CUG inh -5%.
For COc1ccc(N2C3=C(C(=O)CC(C)(C)C3)C(c3ccccc3OC)C3=C2CC(C)(C)CC3=O)cc1 the results were Chronic BCR inh 1%, S-ASM inh inactive, gsp ag inconclusive, gsp antag 28µM* and MBNL1-CUG inh 7%.
For Cc1nn(-c2ccccc2)c(C)c1NC(=O)COc1ccc(Br)cc1Cl the results were Chronic BCR inh -11%, S-ASM inh 4%, gsp ag -2%[15.4 µM], gsp antag 35µM* and MBNL1-CUG inh 2%.
For Cc1cc(Br)ccc1NC(=O)C1CCN(S(=O)(=O)c2cnc[nH]2)CC1 the results were Chronic BCR inh 0%, S-ASM inh -1%, gsp ag 14%, gsp antag 2% and MBNL1-CUG inh -3%.
For O=C(COc1ccc2ccc(=O)oc2c1)Nc1cccc(S(=O)(=O)N2CCCCC2)c1 the results were Chronic BCR inh -10%, S-ASM inh 23%, gsp ag inconclusive and gsp antag 28µM*.
Screening COc1ccc(CN2CN(c3ccc(Cl)cc3)C(=O)N(n3cnnc3)C2)cc1 returned Chronic BCR inh -24%, S-ASM inh 2%, gsp ag -14%, gsp antag 6% and MBNL1-CUG inh inconclusive.
For COc1cccc(CN2CC(C(=O)NCc3cccc(N4CCCC4)c3)CCC2=O)c1 (stereo not given) the results were Chronic BCR inh 2%, S-ASM inh 3%, gsp ag -44%, gsp antag 3.2µM* and MBNL1-CUG inh 1%.
Screening O=C(Cn1ccc(=O)[nH]c1=O)Nc1ccc(O)c([N+](=O)[O-])c1 returned S-ASM inh -2%, gsp ag 15% and gsp antag 1%.
Screening CCOc1ccccc1Oc1nc(C)nc2c1oc1ccccc12 returned Chronic BCR inh 13µM*.
`O=C(Cc1ccc(Br)cc1)Nc1ccc2[nH]ncc2c1` gave Chronic BCR inh 0%, S-ASM inh 3%, gsp ag 2%[15.4 µM], gsp antag 14% and MBNL1-CUG inh 17%.
`COc1ccc(CNC(C)C(=O)Nc2ccc3ccccc3c2)cc1OC` (stereo not given) gave Chronic BCR inh 3%, S-ASM inh 3%, gsp ag -2%[15.4 µM], gsp antag 11µM* and MBNL1-CUG inh 8%.
`Cc1ccsc1/C=N/NC(=O)c1ccc(Cn2cc(Br)cn2)o1` gave Chronic BCR inh 0%, S-ASM inh -3%, gsp ag -53%, gsp antag -9% and MBNL1-CUG inh -4%[11.5 µM].
For Cc1cc(/C=C2\SC(=S)N(C)C2=O)c(C)n1-c1ccccc1O the results were S-ASM inh inconclusive, gsp ag 26% and gsp antag 35µM*.
`Cc1nc2c(C(=O)NCCC(C)C)c[nH]n2c(=O)c1Cc1ccccc1F` gave Chronic BCR inh inconclusive, S-ASM inh 1%, gsp ag -19%, gsp antag 20µM* and MBNL1-CUG inh -4%.
CCOCCCNC(=O)c1cn(C)c2ccc(S(=O)(=O)N(C)C3CCCCC3)cc2c1=O was read as Chronic BCR inh -1% and MBNL1-CUG inh -5%.
For Cc1ccc(-c2nnc(N3CCN(c4ccccn4)CC3)c3ccccc23)cc1 the results were Chronic BCR inh inconclusive, S-ASM inh -4%, gsp ag -10%[15.4 µM], gsp antag 40µM* and MBNL1-CUG inh 3%.
`O=C(NCc1ccccc1)C(=O)Nc1c2c(nn1-c1ccccc1)CSC2` gave Chronic BCR inh 7%.
For CC(C)c1cccc(C(C)C)c1NC(=O)CN(C)C1CCS(=O)(=O)C1 (stereo not given) the results were Chronic BCR inh -1%, S-ASM inh -1%, gsp ag -2% and gsp antag 11%.
Screening CN(C)S(=O)(=O)c1ccc(-c2csc(N/N=C/c3ccco3)n2)cc1 returned Chronic BCR inh inconclusive, S-ASM inh -8%, gsp ag -20%[15.4 µM], gsp antag 32µM* and MBNL1-CUG inh 13%.
`Cc1[nH]c2ccc(C(=O)OC(C)C(=O)N(C)c3ccccc3)cc2c1C` (stereo not given) gave Chronic BCR inh inconclusive, S-ASM inh -2%, gsp ag -2%[15.4 µM] and gsp antag -19%.
`CCOC(=O)c1ccc(OCCOc2cccc(C)c2)cc1` gave Chronic BCR inh 1%, S-ASM inh 3%, gsp ag -21%, gsp antag -4% and MBNL1-CUG inh -8%.
Screening CC1=CC(C)(C)N(S(=O)(=O)c2ccc(C)cc2)c2ccccc21 returned Chronic BCR inh 23µM*, S-ASM inh -3%, gsp ag -6%, gsp antag 9% and MBNL1-CUG inh -8%.

Screening results from PubChem BioAssay.
